# The sample as a whole holds a higher share of the strongest signals than the screen did.
# B1: Mg3lysM (Mycosphaerella graminicola) (protein)
# chain: APQNPPTSCSAAPQPTGTGSPGTVCGSTTFTNYTVKAGDTLGAIAKQYNSGVCDIAKVNGIDNPDYIKPDQVLSIPANCVTPDNTSCVKPVPVITNTCVLGVGSTYTVKSGDSFSAIATSFNITLASLEARNPQIPNYDLIFPGQVINTPLCPNSVCDSIGTYVIESGDIFYNLAQSNNVTVGQLESLNVNVNVTDIHPGDIIILPHNCHNITASA
# Tests used:
# Experiment in all cases: glycan array binding signal (z-score within array); higher = stronger binding
# Settings in all cases: glycan notation: IUPAC condensed, linker removed
# [1] = target: Gal(b1-4)GlcNAc(b1-3)Gal(b1-4)GlcNAc(b1-3)Gal(b1-4)GlcNAc(b1-3)Gal(b1-4)GlcNAc(b1-3)Gal(b1-4)GlcNAc(b1-2)[Gal(b1-4)GlcNAc(b1-3)Gal(b1-4)GlcNAc(b1-3)Gal(b1-4)GlcNAc(b1-3)Gal(b1-4)GlcNAc(b1-3)Gal(b1-4)GlcNAc(b1-6)]Man(a1-6)[Gal(b1-4)GlcNAc(b1-3)Gal(b1-4)GlcNAc(b1-3)Gal(b1-4)GlcNAc(b1-3)Gal(b1-4)GlcNAc(b1-3)Gal(b1-4)GlcNAc(b1-2)Man(a1-3)]Man(b1-4)GlcNAc(b1-4)[Fuc(a1-6)]GlcNAc
# How it was run: (§1)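 Glycan array data came from 3228 arrays in the Consortium for Functional Glycomics database, and only arrays with an available protein sequence were kept. Glycan names were put into IUPAC-condensed notation, and columns mapping to the same glycan were averaged. The binding signal is a within-array Z-score, averaged across arrays of one protein sequence run at different concentrations or buffers and across linkers. A negative Z-score can be read as non-binding.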
# [2] = target: Gal(b1-4)GlcNAc(b1-3)Gal(b1-4)GlcNAc(b1-6)[Gal(b1-3)]GalNAc
# How it was run: as §1
# Gal3S(b1-4)Glc6S = target: Gal3S(b1-4)Glc6S
# How it was run: as §1
# Gal6S(b1-4)Glc = target: Gal6S(b1-4)Glc
# How it was run: as §1
# [3] = target: GalNAc(b1-3)Gal(a1-6)Gal(b1-4)Glc
# How it was run: as §1
# [4] = target: GlcNAc(a1-6)Gal(b1-4)GlcNAc
# How it was run: as §1
# [5] = target: GlcNAc(b1-2)[GlcNAc(b1-4)]Man(a1-3)[GlcNAc(b1-4)][GlcNAc(b1-2)[GlcNAc(b1-6)]Man(a1-6)]Man(b1-4)GlcNAc(b1-4)[Fuc(a1-6)]GlcNAc
# How it was run: as §1
# GlcNAc(b1-3)Fuc = target: GlcNAc(b1-3)Fuc
# How it was run: as §1
# [6] = target: GlcNAc(b1-3)Gal(b1-4)GlcNAc(b1-2)Man(a1-3)[GlcNAc(b1-3)Gal(b1-4)GlcNAc(b1-2)Man(a1-6)]Man(b1-4)GlcNAc(b1-4)GlcNAc
# How it was run: as §1
# [7] = target: GlcNAc(b1-3)Gal(b1-4)GlcNAc(b1-3)Gal(b1-4)GlcNAc(b1-3)Gal(b1-4)GlcNAc(b1-3)Gal(b1-4)GlcNAc(b1-2)Man(a1-3)[GlcNAc(b1-3)Gal(b1-4)GlcNAc(b1-3)Gal(b1-4)GlcNAc(b1-3)Gal(b1-4)GlcNAc(b1-3)Gal(b1-4)GlcNAc(b1-2)Man(a1-6)]Man(b1-4)GlcNAc(b1-4)GlcNAc
# How it was run: as §1
# [8] = target: GlcNAc(b1-4)GlcNAc(b1-4)GlcNAc
# How it was run: as §1
# [9] = target: GlcNAc(b1-4)GlcNAc(b1-4)GlcNAc(b1-4)GlcNAc(b1-4)GlcNAc
# How it was run: as §1
# [10] = target: GlcNAc(b1-4)GlcNAc(b1-4)GlcNAc(b1-4)GlcNAc(b1-4)GlcNAc(b1-4)GlcNAc
# How it was run: as §1
# Kdn(a2-3)Gal(b1-3)GalNAc = target: Kdn(a2-3)Gal(b1-3)GalNAc
# How it was run: as §1
# Man(b1-4)GlcNAc = target: Man(b1-4)GlcNAc
# How it was run: as §1
# [11] = target: Neu5Ac(a2-3)Gal(b1-3)GlcNAc6S
# How it was run: as §1
# [12] = target: Neu5Ac(a2-3)Gal(b1-3)[Neu5Ac(a2-6)]GlcNAc(b1-3)[Fuc(a1-3)[Gal(b1-4)]GlcNAc(b1-6)]Gal(b1-4)Glc
# How it was run: as §1
# [13] = target: Neu5Ac(a2-3)Gal(b1-4)GlcNAc(b1-2)Man(a1-3)[Neu5Ac(a2-6)Gal(b1-4)GlcNAc(b1-2)Man(a1-6)]Man(b1-4)GlcNAc(b1-4)GlcNAc
# How it was run: as §1
# [14] = target: Neu5Ac(a2-3)Gal(b1-4)GlcNAc(b1-3)Gal(b1-4)GlcNAc(b1-3)Gal(b1-4)GlcNAc
# How it was run: as §1
# [15] = target: Neu5Ac(a2-3)Gal(b1-4)GlcNAc(b1-3)Gal(b1-4)GlcNAc(b1-3)[Neu5Ac(a2-3)Gal(b1-4)GlcNAc(b1-3)Gal(b1-4)GlcNAc(b1-6)]GalNAc
# How it was run: as §1
# [16] = target: Neu5Ac(a2-3)Gal(b1-4)GlcNAc(b1-6)[Gal(b1-3)]GalNAc
# How it was run: as §1
# [17] = target: Neu5Ac(a2-3)Gal6S(b1-4)[Fuc(a1-3)]GlcNAc
# How it was run: as §1
# [18] = target: Neu5Ac(a2-6)Gal(b1-4)GlcNAc(b1-3)Gal(b1-4)GlcNAc(b1-6)[Gal(b1-3)]GalNAc
# How it was run: as §1
# [19] = target: Neu5Ac(a2-8)Neu5Gc(a2-3)Gal(b1-4)GlcNAc
# How it was run: as §1
binder,measurement,setting,value
B1,glycan array binding signal (z-score),[1],0.14
same,glycan array binding signal (z-score),[2],-0.078
same,glycan array binding signal (z-score),Gal3S(b1-4)Glc6S,-0.101
same,glycan array binding signal (z-score),Gal6S(b1-4)Glc,-0.027
same,glycan array binding signal (z-score),[3],-0.127
same,glycan array binding signal (z-score),[4],-0.108
same,glycan array binding signal (z-score),[5],-0.113
same,glycan array binding signal (z-score),GlcNAc(b1-3)Fuc,0.041
same,glycan array binding signal (z-score),[6],-0.109
same,glycan array binding signal (z-score),[7],-0.191
same,glycan array binding signal (z-score),[8],3.96
same,glycan array binding signal (z-score),[9],19.9
same,glycan array binding signal (z-score),[10],13.5
same,glycan array binding signal (z-score),Kdn(a2-3)Gal(b1-3)GalNAc,0.259
same,glycan array binding signal (z-score),Man(b1-4)GlcNAc,0.12
same,glycan array binding signal (z-score),[11],-0.154
same,glycan array binding signal (z-score),[12],0.077
same,glycan array binding signal (z-score),[13],-0.088
same,glycan array binding signal (z-score),[14],-0.099
same,glycan array binding signal (z-score),[15],0.153
same,glycan array binding signal (z-score),[16],-0.065
same,glycan array binding signal (z-score),[17],-0.14
same,glycan array binding signal (z-score),[18],0.12
same,glycan array binding signal (z-score),[19],0.137

# — the supplement of paper PMC8728848
